According to the supplement of paper PMC12494721:
Where a name gives a salt, the structure may show the parent alone.

Assays:
Details in all cases: 20 µM; incubation time: 27 h, anaerobic, 37 °C;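 for the amine columns active = adjusted P below 0.05 in both replicates with a change the same way and a mean fold change under 0.8 or over 1.25; inactive = the rest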
[1] = system: Clostridium sporogenes DSM 1664; assay: growth (OD595) fold change vs plate DMSO controls (fold change (ratio)); higher = more growth
Procedure, shortened: (§1)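 Anaerobic 27 h, 37 °C mGAM 96-well cultures were shaken, then read for absorbance at 595 nm. Values were blank-subtracted and corrected for compound background using 20 µM compound solutions in water. A calibration factor of 5 converted them to OD. Growth is the fold change versus the median of plate DMSO controls. Fold changes above 1.5 were set to NA, and values are the mean of 2 biological replicates.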

[2] = system: Escherichia coli IAI1; assay: as above
Procedure, shortened: as §1

[3] = system: Klebsiella aerogenes DSM 30053; assay: as above
Procedure, shortened: as §1

[4] = system: Ruminococcus gnavus DSM 108212; assay: as above
Procedure, shortened: as §1

[5] = system: Klebsiella aerogenes DSM 30053; assay: fold change of Histamine concentration vs plate DMSO controls (fold change (ratio)); higher = more amine produced, active = hit call of the paper (significant change in both replicates, either direction)
Procedure, shortened: (§2)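 Amines were quantified by LC–triple-quadrupole MS in dynamic MRM mode against external calibration curves, with drift correction within each batch. The samples were whole anaerobic mGAM cultures of four gut bacterial strains, grown for 27 h at 37 °C in 80 µL wells and extracted with cold acetonitrile/methanol with 0.1% formic acid, then centrifuged. Values are reported as fold change over DMSO controls on the same plate. The mean of 2 biological replicates is given.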

[6] = system: Clostridium sporogenes DSM 1664; assay: fold change of Tryptamine concentration vs plate DMSO controls (fold change (ratio)); higher = more amine produced, active = hit call of the paper (significant change in both replicates, either direction)
Procedure, shortened: as §2

[7] = system: Ruminococcus gnavus DSM 108212; assay: as above
Procedure, shortened: as §2

[8] = system: Escherichia coli IAI1; assay: fold change of Putrescine concentration vs plate DMSO controls (fold change (ratio)); higher = more amine produced, active = hit call of the paper (significant change in both replicates, either direction)
Procedure, shortened: as §2

[9] = system: Klebsiella aerogenes DSM 30053; assay: as above
Procedure, shortened: as §2

[10] = system: Escherichia coli IAI1; assay: fold change of Cadaverine concentration vs plate DMSO controls (fold change (ratio)); higher = more amine produced, active = hit call of the paper (significant change in both replicates, either direction)
Procedure, shortened: as §2

[11] = system: Klebsiella aerogenes DSM 30053; assay: as above
Procedure, shortened: as §2

[12] = system: Ruminococcus gnavus DSM 108212; assay: fold change of 2-Phenylethylamine concentration vs plate DMSO controls (fold change (ratio)); higher = more amine produced, active = hit call of the paper (significant change in both replicates, either direction)
Procedure, shortened: as §2

SMILES	growth [1]	growth [2]	growth [3]	growth [4]	fold change of Histamine concentration [5]	fold change of Tryptamine concentration [6]	fold change of Tryptamine concentration [7]	fold change of Putrescine concentration [8]	fold change of Putrescine concentration [9]	fold change of Cadaverine concentration [10]	fold change of Cadaverine concentration [11]	fold change of 2-Phenylethylamine concentration [12]
C#CCN(C)[C@H](C)Cc1ccccc1 [Selegiline hydrochloride]	0.986	1.05	1.02	0.963	0.982 (inactive)	1.11 (inactive)	1.05 (inactive)	1.07 (inactive)	0.975 (inactive)	1.03 (inactive)	1.01 (inactive)	1.06 (inactive)
CN1CCN(C(=O)OC2c3nccnc3C(=O)N2c2ccc(Cl)cn2)CC1 (centres undefined) [Zopiclone]	1.13	0.987	0.952	0.842	1.03 (inactive)	1.02 (inactive)	0.989 (inactive)	0.98 (inactive)	1.02 (inactive)	0.979 (inactive)	0.99 (inactive)	0.988 (inactive)
O=C(O)CNCP(=O)(O)O	0.851	1.02	0.976	0.965	1.03 (inactive)	0.931 (inactive)	0.98 (inactive)	0.961 (inactive)	1.02 (inactive)	0.991 (inactive)	1.03 (inactive)	0.966 (inactive)
CC[C@@H](C(N)=O)N1CCCC1=O [Levetiracetam]	1.02	1.01	1.08	0.829	0.827 (inactive)	1.06 (inactive)	1.07 (inactive)	1.06 (inactive)	0.951 (inactive)	1.02 (inactive)	1.05 (inactive)	1.07 (inactive)
CCC(COC(=O)c1cc(OC)c(OC)c(OC)c1)(c1ccccc1)N(C)C (centres undefined) [Trimebutine]	0.842	0.979	0.999	0.868	0.944 (inactive)	0.936 (inactive)	1.06 (inactive)	0.928 (inactive)	1.01 (inactive)	0.997 (inactive)	1.01 (inactive)	1.04 (inactive)
CCC1(C2=NCCN2)Cc2ccccc2O1 (centres undefined) [Efaroxan hydrochloride]	1.05	1.05	0.982	1.08	0.992 (inactive)	0.939 (inactive)	1.03 (inactive)	0.97 (inactive)	1.01 (inactive)	1.06 (inactive)	0.997 (inactive)	1.01 (inactive)
COP(N)(=O)SC (centres undefined)	1.17	1.07	1.12	1.01	0.935 (inactive)	0.998 (inactive)	1.05 (inactive)	1.05 (inactive)	1.01 (inactive)	0.966 (inactive)	1.02 (inactive)	1.06 (inactive)
CCN[C@@H](C)Cc1cccc(C(F)(F)F)c1 [Dexfenfluramine hydrochloride]	1.03	1.05	1.1	0.954	0.833 (inactive)	1.28 (inactive)	1.07 (inactive)	1.02 (inactive)	0.95 (inactive)	0.869 (inactive)	1.06 (inactive)	1.16 (inactive)
Oc1ccc(C(c2ccc(O)cc2)(C(F)(F)F)C(F)(F)F)cc1 [Bisphenol AF]	1.04	1.07	0.956	0.983	1.08 (inactive)	0.718 (inactive)	0.717 (active)	1.01 (inactive)	0.989 (inactive)	1.03 (inactive)	0.99 (inactive)	0.723 (inactive)
Cc1cc(C)c(C2=C(OC(=O)CC(C)(C)C)C3(CCCC3)OC2=O)c(C)c1	0.884	1.02	1.01	0.937	1 (inactive)	0.972 (inactive)	1.01 (inactive)	1.01 (inactive)	1.02 (inactive)	0.983 (inactive)	0.999 (inactive)	1.01 (inactive)
CN1CCC2(C)c3cc(O)ccc3N(C)C12 (single isomer, unassigned; (-)) [(-) Eseroline fumarate salt]	1.01	1.04	1.03	1.16	1 (inactive)	1.02 (inactive)	0.951 (inactive)	0.99 (inactive)	1 (inactive)	0.994 (inactive)	0.995 (inactive)	0.954 (inactive)
C[C@]12CC[C@@H]3c4ccc(OC(=O)N(CCCl)CCCl)cc4CC[C@H]3[C@@H]1CC[C@@H]2O [Estramustine]	0.804	0.998	0.983	1.24	0.899 (inactive)	0.616 (active)	0.949 (inactive)	1.01 (inactive)	1.01 (inactive)	1.05 (inactive)	1.04 (inactive)	0.928 (inactive)
CC1(C)C(C(=O)OC(C#N)c2cccc(Oc3ccccc3)c2)C1(C)C (centres undefined)	0.931	1.02	1.01	1.15	1 (inactive)	1.06 (inactive)	1.17 (inactive)	0.937 (inactive)	0.987 (inactive)	0.982 (inactive)	1 (inactive)	1.25 (inactive)
COP(=O)(NC(C)=O)SC (centres undefined)	1.04	0.98	1.02	1.04	1 (inactive)	1.02 (inactive)	1 (inactive)	1.02 (inactive)	1 (inactive)	1.02 (inactive)	0.997 (inactive)	1 (inactive)
O=c1c2ccccc2[se]n1-c1ccccc1 [Ebselen]	1.02	1.12	1.14	1.14	0.916 (inactive)	0.823 (inactive)	0.801 (inactive)	1.02 (inactive)	0.959 (inactive)	0.953 (inactive)	0.984 (inactive)	0.851 (inactive)
Cc1cc(C(C#N)c2ccc(Cl)cc2)c(Cl)cc1NC(=O)c1cc(I)cc(I)c1O (centres undefined)	0	0.947	1	0.156	1.07 (inactive)	0.0183 (active)	0.104 (active)	1.07 (inactive)	1.03 (inactive)	1.29 (active)	1.01 (inactive)	0.11 (active)
COc1ccc(Cc2nccc3cc(OC)c(OC)cc23)cc1OC [Papaverine hydrochloride]	1.17	1.02	1.08	0.848	0.961 (inactive)	1 (inactive)	0.99 (inactive)	0.964 (inactive)	0.992 (inactive)	1.22 (inactive)	1.02 (inactive)	1.06 (inactive)
c1cc2c3c(cccc3c1)CC2 [Acenaphthene]	1.04	1.01	0.974	0.995	1.04 (inactive)	0.986 (inactive)	1.01 (inactive)	1.02 (inactive)	1.02 (inactive)	1.03 (inactive)	0.982 (inactive)	1.05 (inactive)
CCNc1nc(Cl)nc(NC(C)C)n1	1.02	1.02	1	1.06	1.03 (inactive)	0.98 (inactive)	1.06 (inactive)	0.961 (inactive)	0.971 (inactive)	0.849 (inactive)	1 (inactive)	1.1 (inactive)
CN1C(=O)CCS(=O)(=O)C1c1ccc(Cl)cc1 (centres undefined) [Chlormezanone]	1.13	0.97	1.02	0.846	1 (inactive)	0.944 (inactive)	1.05 (inactive)	0.986 (inactive)	1.01 (inactive)	0.984 (inactive)	1.01 (inactive)	1.06 (inactive)
COc1cc2c(c(OC)c1OC)-c1ccc(OC)c(=O)cc1[C@@H](NC(C)=O)CC2 [Colchicine]	0.992	1.02	0.975	1.16	1.06 (inactive)	1.02 (inactive)	0.889 (inactive)	1.04 (inactive)	1.02 (inactive)	1.04 (inactive)	0.983 (inactive)	0.829 (inactive)
O=[N+]([O-])O[C@H]1CO[C@H]2[C@@H]1OC[C@H]2O[N+](=O)[O-] [Isosorbide dinitrate]	0.818	1.09	1.08	1.25	0.954 (inactive)	1.03 (inactive)	1 (inactive)	1.06 (inactive)	0.97 (inactive)	0.94 (inactive)	1.02 (inactive)	1.06 (inactive)
CCC(C)(c1ccc(O)cc1)c1ccc(O)cc1 [Bisphenol B]	1.05	1.04	0.977	1.02	1.06 (inactive)	1.04 (inactive)	0.962 (inactive)	0.976 (inactive)	0.994 (inactive)	1 (inactive)	0.98 (inactive)	0.974 (inactive)
Cc1nc(N(C)C)nc(OC(=O)N(C)C)c1C	1.02	1	0.963	1.06	1.01 (inactive)	1.12 (inactive)	0.985 (inactive)	0.905 (inactive)	1 (inactive)	1.02 (inactive)	1 (inactive)	0.945 (inactive)
O=C(Nc1ccc(F)cc1F)c1cccnc1Oc1cccc(C(F)(F)F)c1	0.931	1.02	1.03	0.965	1.01 (inactive)	0.987 (inactive)	0.983 (inactive)	1.01 (inactive)	0.995 (inactive)	1.03 (inactive)	0.993 (inactive)	0.987 (inactive)
CN(C)[C@@H]1C(=O)C(C(N)=O)=C(O)[C@@]2(O)C(=O)C3=C(O)c4c(O)ccc(Cl)c4[C@@](C)(O)[C@H]3C[C@@H]12 [Chlortetracycline hydrochloride]	0.00816	0.064	0.0706	0.431	0.0679 (active)	0.0172 (active)	0.302 (active)	0.253 (active)	0.47 (inactive)	0.146 (active)	0.483 (inactive)	0.271 (active)
C[C@H](N)[C@H](O)c1ccc(O)c(O)c1 [Levonordefrin]	1.11	0.971	1	0.976	0.953 (inactive)	1.04 (inactive)	1.07 (inactive)	0.904 (inactive)	0.981 (inactive)	0.962 (inactive)	1.01 (inactive)	1.14 (inactive)
